sEH act – soluble epoxide hydrolase (human) activation. purified human sEH enzymatic activity, activator screen. activation, % at 2 µM. 91,000 compounds, 0.04% hits. AID 717; in the data active means activation above about 37%
Target sequence (P34913 whole entry, looked up): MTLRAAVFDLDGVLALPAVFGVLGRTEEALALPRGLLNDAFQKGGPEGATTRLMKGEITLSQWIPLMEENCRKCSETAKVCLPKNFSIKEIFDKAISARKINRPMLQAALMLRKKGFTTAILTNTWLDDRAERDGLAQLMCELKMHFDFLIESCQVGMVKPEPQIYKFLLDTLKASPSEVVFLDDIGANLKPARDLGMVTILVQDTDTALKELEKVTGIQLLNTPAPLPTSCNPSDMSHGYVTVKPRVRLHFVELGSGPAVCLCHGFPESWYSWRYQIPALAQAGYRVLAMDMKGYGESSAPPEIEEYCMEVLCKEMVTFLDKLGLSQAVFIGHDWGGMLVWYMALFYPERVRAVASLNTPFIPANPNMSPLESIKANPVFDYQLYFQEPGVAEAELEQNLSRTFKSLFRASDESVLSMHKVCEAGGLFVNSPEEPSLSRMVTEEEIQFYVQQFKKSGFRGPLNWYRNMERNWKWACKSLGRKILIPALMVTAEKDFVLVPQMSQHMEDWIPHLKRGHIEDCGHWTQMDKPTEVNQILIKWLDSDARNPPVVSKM
CYP2C9 inhib – blocks human cytochrome P450 2C9. 96,000 compounds, 20% hits. CYP2C9 Supersomes, luciferin-H conversion, luminescence. P11712. inhibition, % at 5 µM. AID 777;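 active means blocking of liver enzyme CYP2C9 beyond about 50% at 5 µM, limit read from the data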
CYP2C19 act – increases human CYP2C19 enzyme activity; recombinant CYP2C19, luciferin-H EGE luminescence; stronger effect = higher value; 0 = fully inhibited enzyme, 1 = untreated enzyme; activation factor at 5 µM; 96,000 tested, under 10 active; AID 1025;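 active means activation factor of at least 2 at 5 µM in the primary screen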;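 further: 0 = wells with 2.5 mM tranylcypromine and 1 = vehicle-only wells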
CYP2C9 activ – activators of human CYP2C9; 96,000 compounds, 1.4% hits; recombinant CYP2C9, luciferin-H conversion, luminescence; stronger effect = higher value; factor 1 = untreated enzyme, 0 = blocked; activation factor at 5 µM; P11712;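 active means activation factor of 2 or more for CYP2C9 at a 5 µM dose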;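 further: 0 = sulfaphenazole-blocked wells and 1 = vehicle-only wells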
sEH inh – blocks human soluble epoxide hydrolase activity; recombinant human sEH enzymatic activity assay; inhibition, % at 2 µM; 91,000 compounds, 0.34% hits; AID 707; in the data active means inhibition above about 80%
CYP2C19 inh – blocks human cytochrome P450 2C19 | CYP2C19 Supersomes, luciferin-H EGE luminescence, 30 min | 96,000 compounds, 21% hits | P33261 | inhibition, % at 5 µM;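 active means CYP2C19 inhibition above a set limit at 5 µM in the primary screen, cut at about 50% in these data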;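 further: plate controls were negative control wells for no effect and 2.5 mM tranylcypromine positive control for full effect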
The depositor's hits bear a star; . = not tested or not shown. A selection: hits, their analogues and other compounds. The true share with any hit is near 27%.

SMILES	sEH act	CYP2C9 inhib	CYP2C19 act	CYP2C9 activ	sEH inh	CYP2C19 inh
CC(C)c1ccc(C(=O)CC2(O)C(=O)N(CN3CCOCC3)c3ccccc32)cc1 (stereo unspecified)	11	18	0.2	0.8	-7	78*
Cn1c(N)c(C(=O)COC(=O)C2CCC(C(C)(C)C)CC2)c(=O)n(C)c1=O (stereo unspecified)	-16	-32	0.8	1.3	19	19
Cc1ccc2c(c1)cc(CN(Cc1ccc3c(c1)OCO3)C(=O)c1ccccc1)c1nnnn12	0	-9	1.1	1.1	0	-13
Cc1ccccc1S(=O)(=O)Cc1ccc(C(=O)NCc2cccs2)o1	9	44	0.6	0.6	-9	40
CSC1=C(C#N)C(c2ccc(Cl)cc2)C2=C(CC(C)(C)CC2=O)N1 (stereo unspecified)	.	65*	0.8	0.3	.	24
O=C(C1CCC1)N1CCC(c2nc3c(nnn3Cc3c(F)cccc3Cl)c(=O)[nH]2)CC1	7	71*	0.8	0.3	-5	18
O=C(NC1CCC(NC(=O)C2CCCO2)CC1)C1CCCO1 (stereo unspecified)	3	-9	1.1	1.1	1	-10
CCSc1nnc(NC(=O)CSc2nccn2-c2cc(C)cc(C)c2)s1	-6	50*	0.8	0.5	7	18
CCOC(=O)NC(Nc1nnc(C)s1)(C(=O)OCC)C(F)(F)F (stereo unspecified)	17	0	1	1	-18	1
Cc1ccc(C(=O)C(C)OC(=O)C2CC(=O)N(C3CCCCC3)C2)cc1 (stereo unspecified)	-2	13	1	0.9	2	0
COc1ccc(CCNc2oc(Cc3ccccc3)nc2C#N)cc1OC	-2	50*	0.3	0.5	2	75*
CCC(CC)C(=O)NCCc1cc2cc(C)c(C)cc2[nH]c1=O	.	63*	0.7	0.4	.	28
CCCSCCCNC(=O)Cn1cc2c(n1)CCC(C)C2 (stereo unspecified)	6	47	0.5	0.5	-6	51*
CCn1c(CNc2cccc(Cl)c2)nnc1SCc1ccccc1	-8	33	0.4	0.7	6	56*
COC(=O)c1cc(C#N)c(Oc2ccc(F)cc2)nc1C	0	1	0.5	1	-1	54*
CCCSc1nc(C)cc(C)c1C(N)=O	-4	-12	1.2	1.1	4	-24
CCc1cccc(CC)c1-n1c(SCn2nnc3ccccc3c2=O)nnc1-c1cccnc1	-8	93*	0	0.1	8	96*
CCCCNc1cc(C)nc(N2CCOCC2)n1	-16	5	0.7	1	11	25
COc1ccc(OCC(=O)N2CCN(C(=O)Cc3ccccc3)CC2)cc1	1	16	0.6	0.8	0	36
CCOc1cc(S(=O)(=O)NC2CCCCC2)ccc1F	17	60*	0.2	0.4	-17	80*
COc1cccc(CN2CCN(c3ncccn3)CC2)c1	-7	10	0.4	0.9	5	56*
CCC(C)NC(=O)c1ccccc1NC(=O)c1ccc(CSc2ccc(C)cc2)cc1 (stereo unspecified)	-6	24	1.1	0.8	6	-5
O=C(O)CCC(=O)N1CCN(c2ccc(C(=O)c3ccc(F)cc3)cc2)CC1	-5	-6	1	1.1	7	3
CCOC(=O)c1[nH]c(C)c(C(=O)Nc2ccccc2C)c1C	.	-11	0.4	1.1	.	56*
Cc1ccc2[nH]c(=O)c(CN(CCc3ccccc3)C(=O)N3CCOCC3)cc2c1	6	12	1	0.9	-6	0
CCOC(=O)/C(C#N)=C\C=C1C=CN(C)C=C1	3	5	1.1	1	0	-13
O=C(c1ccc(Cl)c(S(=O)(=O)N2CCCC2)c1)N1CCN(c2ccccn2)CC1	2	32	0.9	0.7	0	11
COC(=O)c1nc(-c2ccccc2)oc1N(C)C	-2	-193	0.9	2.9*	2	9
O=C(Cc1ccccc1)NNC(=O)c1cccs1	-2	0	0.7	1	5	30

Screens (PubChem BioAssay)
